Assay results published in PubChem BioAssay AID894 (National Center for Advancing Translational Sciences (NCATS), 2007).
The campaign covered roughly 150,000 compounds. About 6,500 (4.3%) were called active. Another 12% or so got no clear call; they are omitted. This excerpt belongs to a sample that is enriched for actives. A number with no mark means an inactive call. The call rests on the fitted dose curve; in most records, active means well fitted inhibition curve with a large enough effect (not every such curve was filed as active); inconclusive means small, poorly fitted or top-dose-only effect, or another doubt; inactive means no such curve, though single readings can be large or run the other way.

The molecules below were run against 15-hydroxyprostaglandin dehydrogenase [NAD(+)] (Homo sapiens) (UniProt P15428) (assay: qHTS Assay for Inhibitors of HPGD (15-Hydroxyprostaglandin Dehydrogenase)). Conditions: purified HPGD, NADH fluorescence kinetic, PGE2 substrate; activity change, negative = inhibition: stronger effect = lower value.
Procedure, shortened: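 20 nM HPGD preincubated 15 min at room temperature with compound in 50 mM Tris-HCl pH 8, 0.01% Tween 20. Started with 1 mM NAD+ and 30 uM prostaglandin E2; NADH fluorescence (360/450 nm) read 5 times over 30-s intervals, last minus first.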
On the % scale 0 is the no-effect control and ±100 the full control effect; potency means the concentration at half of the fitted maximal effect.

Chain of 15-hydroxyprostaglandin dehydrogenase [NAD(+)] (Homo sapiens) (P15428 whole entry, looked up): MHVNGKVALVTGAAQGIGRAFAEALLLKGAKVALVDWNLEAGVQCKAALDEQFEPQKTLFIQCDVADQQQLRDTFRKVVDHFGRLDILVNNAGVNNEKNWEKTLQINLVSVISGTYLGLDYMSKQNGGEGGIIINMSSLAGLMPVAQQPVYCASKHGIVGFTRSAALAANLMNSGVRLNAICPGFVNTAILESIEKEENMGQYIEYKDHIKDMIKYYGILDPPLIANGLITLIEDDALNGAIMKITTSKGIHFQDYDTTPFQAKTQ

SMILES | activity change, negative = inhibition [%] | Potency
Cn1c(CNC(=O)c2ccccc2F)nnc1SCc1ccc(F)cc1 | -8.88 | –
COC(=O)c1cccc(-n2[nH]nnc2=S)c1 | – | 28.2 µM (active)
O=C(OCC(=O)c1c[nH]c2ccccc12)c1cccc(O)c1 | -8.39 | –
CC(C)Cc1cc(C(=O)Nc2cc(Br)ccc2O)no1 | – | 25.1 µM (active)
COc1ccc2c(c1)CCc1c(C(=O)Nc3c(C)n(C)n(-c4ccccc4)c3=O)noc1-2 | -26.2 | –
COc1ccc(CCNC(=O)c2ccco2)cc1 | -3.27 | –
CCCc1[nH]nc2c1C(C1CC=CCC1)C(C#N)=C(N)O2 (stereo not drawn) | -1.94 | –
O=C(Nc1ccc(CSc2ccccc2)cc1)c1ccc(CN2CCOCC2)cc1 | -8.57 | –
Nc1ccc(-c2sc(N)nc2-c2ccccc2)cc1 | -11 | –
CC(=O)c1sc(N/N=C\c2ccc(C)cc2)nc1C | -20.1 | –
COc1cc(SC)ccc1C(=O)NCCOc1ccccc1Cl | -18.8 | –
COc1ccc(S(=O)(=O)Nc2ccc(O)c(Sc3nc4ccccc4s3)c2)cc1 | – | 25.1 µM (active)
CCOc1c(Br)cc(/C=C2\C(=O)N(CCC#N)N=C2C)cc1OC | – | 5.01 µM (active)
S=C(NCc1ccc(Cl)cc1)NC1CCCCC1 | -2.44 | –
COC(=O)C1=C(C(=O)OC)[C@@H]2N(Cc3ccccc3)c3ccccc3[C@@]23C[C@@H](C(=O)OC)N(S(=O)(=O)c2ccc(C(F)(F)F)cc2)C3=N1 | -11.4 | –
CN(C)S(=O)(=O)c1cccc(C(=O)Nc2cccnc2)c1 | -13.1 | –
Cc1ccc(C(C)C)cc1OCCN1CCCC1 | 7.86 | –
Cn1cc(/C=C/c2nc3ccccc3c(=O)n2-c2cccc([N+](=O)[O-])c2)c2ccccc21 | -11.6 | –
COc1ccc(OCc2cn3c(C)cc(C)nc3n2)cc1 | -7.95 | –
COc1ccc(C(=O)NC2(C(F)(F)F)NC(=O)N(CCCc3ccccc3)C2=O)c(OC)c1OC (stereo not drawn) | -2.88 | –
CCOC(=O)c1nnn(-c2nonc2OC)c1-c1ccccc1 | – | 8.91 µM (active)

SMILES | activity change, negative = inhibition [%] | Potency
O=C(Nc1ccccc1)c1cccnc1Nc1ccccc1 | -10.1 | –
Cc1ccn(-c2cccc(-n3ccc(C)n3)n2)n1 | -19.2 | –
CCOc1ccccc1N1CCN(C(=S)Nc2ccc(S(N)(=O)=O)cc2)CC1 | -4.15 | –
Cc1nn(-c2ccccc2)c(-n2cccc2)c1C(=O)O | -6.97 | –
Cc1ccc(C(=O)c2c(NC(=O)c3ccccc3)sc(C)c2C)cc1 | – | 14.1 µM (active)
Cc1ccc(-c2cc(=O)c3ccc(Cl)cc3[nH]2)cc1 | -2.76 | –
CCc1nnc(NC(=O)C2CC(=O)N(c3ccc4c(c3)OCCO4)C2)s1 (stereo not drawn) | -28.3 | –
Clc1ccccc1-c1cc(COc2ccc3ccccc3c2)no1 | -25.6 | –
O=C(CN1C(=O)c2ccccc2S1(=O)=O)N1CCc2ccccc21 | -12.2 | –
CCOc1ccc(Oc2nc(C)cc(OC)n2)nn1 | -6.46 | –
C/C(=N/NS(=O)(=O)c1ccccc1)c1ccc(NC(=O)C(F)(F)F)cc1 | -4.99 | –
CCOc1ccc(/C=N/NC(N)=S)cc1 | -6.57 | –
O=C1NC(c2ccccc2)=NC1(Nc1ccccn1)C(F)(F)F (stereo not drawn) | -0.712 | –
CCC(C)NC(=O)c1ccc(N2CCC3(CC2)OCCO3)c([N+](=O)[O-])c1 (stereo not drawn) | – | 39.8 µM (active)
COc1cccc(NC(=O)c2nn(C34CC5CC(CC(C5)C3)C4)cc2[N+](=O)[O-])c1 | -4.79 | –
Cc1cc(NC(=O)COC(=O)COc2ccc(Cl)cc2C)c([N+](=O)[O-])cc1C | -9.4 | –
c1coc(-c2nc3nc4ccccc4n3nc2-c2ccco2)c1 | -14.3 | –
O=C(/C=C/c1ccc([N+](=O)[O-])cc1)NCCSCc1ccco1 | -22.9 | –
Cc1nnnn1/C(=C\c1ccccc1)C(=O)OCC(=O)N1CC2(C)CC1CC(C)(C)C2 (stereo not drawn) | -7.09 | –
CN(c1ccccc1)S(=O)(=O)c1cccc(NC(=O)Cc2c(F)cccc2Cl)c1 | -8.06 | –
O=c1c2ccccc2oc2nc(C3CCCCC3)n(Cc3ccco3)c(=O)c12 | -6.04 | –

SMILES | activity change, negative = inhibition [%] | Potency
S=C(NCCCc1cnc[nH]1)NCCCN(Cc1ccc(Cl)c(Cl)c1)c1ccc(Br)cn1 | -8.19 | –
COc1ccc2c(c1)CCc1c(C(=O)N3CCCC3)noc1-2 | – | 20 µM (active)
O=C(NNc1ccccn1)c1ccc(Cl)nc1 | -23 | –
Cc1[nH]c2ccccc2c1/C=N\NC(=O)Cn1nnc(-c2ccccc2)n1 | -7.96 | –
Nc1nnc(SCCN2C(=O)c3ccccc3S2(=O)=O)s1 | -12.2 | –
O=C(CSc1nc2c(cnn2-c2ccc(F)cc2)c(=O)[nH]1)N1CCCCCC1 | – | 15.8 µM (active)
Cc1sc2nc(SCC(N)=O)n(C)c(=O)c2c1C | -0.652 | –
CCC(C)C(=O)Nc1cc([N+](=O)[O-])ccc1Cl (stereo not drawn) | -1.06 | –
CCN(CC)S(=O)(=O)c1cc([N+](=O)[O-])ccc1N=Nc1c(O)n(C)c2ccccc12 | -5.63 | –
O=[N+]([O-])c1cccc(C2=NCCS2)c1 | -12.8 | –
Cc1nnc(SCC(=O)NCc2cccs2)[nH]c1=O | -0.933 | –
NC(=O)C1CCN(C(=O)c2ccc(-c3ccccc3)cc2)CC1 | -4.39 | –
O=C(c1cncc(Br)c1)N1CCN(c2ccc([N+](=O)[O-])cc2)CC1 | -27.4 | –
CCCCC/C=C\C/C=C\CCCCCCCCCC(=O)O | -12.4 | –
Cc1ccc(C2C3=C(Nc4[nH]n(-c5ccccc5)c(=O)c42)c2ccccc2C3=O)cc1 (stereo not drawn) | -23.6 | –
c1ccc2sc(SCCSc3nc4ccccc4s3)nc2c1 | 0.386 | –
CC(C)CNC(=O)CC(NCC(C)C)C(=O)O (stereo not drawn) | -6.89 | –
CN(c1ccc(C(=O)N2CCc3ccccc3C2)cc1)S(C)(=O)=O | – | 14.1 µM (active)
CC(C)c1ccc(Nc2ncccc2C#N)cc1 | – | 25.1 µM (active)
Cc1ccc(F)cc1NC(=O)c1ccc2c(c1)OCO2 | – | 20 µM (active)
Cc1c(Cl)cccc1NC(=O)Nc1ccc(C(=O)N2CCCC2)cc1 | – | 14.1 µM (active)
